# Bioassay records: PubChem BioAssay, National Center for Advancing Translational Sciences (NCATS)
# miR-21 act = qHTS Assay for Modulators of miRNAs and/orActivators of miR-21; HeLa miR-21 FLuc reporter, luciferase, 48 h; Potency, µM (titrated, usually from 38.3 µM), without a hit: at the top dose activity change, positive = activation, usual class: activators; 340,000 tested, under 10 active; AID 2288, 2010;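 further: % of control where 0% means no effect; miR-21 action dims this reporter so a rising signal means less miR-21 action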
#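 Using DMEM plus 10% FBS, HeLa miR-21-FLuc cells are incubated with test compounds (final up to about 40uM) for 48 hours; firefly luciferase signal is then imaged following reagent-mediated lysis.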
# FBPA coupling cs = qHTS Assay for Inhibitors of Fructose-1,6-bisphosphate Aldolase from Giardia Lamblia: Coupling assay counterscreen; coupling enzyme system counterscreen, AmpLite Red fluorescence; activity change, negative = inhibition, % at 58.2 µM, hits read low; actives 0.67% (n = 290,000); AID 2472, 2010; in the data active means activity change below about -30%; further: on the % scale 0 is the no-effect control and ±100 the full control effect
#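 Fluorescence at 525 nm excitation and 598 nm emission measured inhibition of the coupled detection system without aldolase. Compounds (at 57.5 uM final) were preincubated 10 min at room temperature with coupling enzyme reagent before a 20 min substrate/AmpLite Red step.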
# GALK inh = qHTS Assay for Inhibitors of Human Galactokinase (GALK); P51570; Purified GALK, Kinase-Glo residual ATP luminescence; AID 1868, 2009; actives 0.007% (n = 270,000); Potency, µM (series often up to 57.5 µM), for the others: top-dose activity change, negative = inhibition, most hits filed as inhibitors; further: potency means the concentration at half of the fitted maximal effect; on the % scale 0 is the no-effect control and ±100 the full control effect
# Target sequence (P51570 whole entry, looked up): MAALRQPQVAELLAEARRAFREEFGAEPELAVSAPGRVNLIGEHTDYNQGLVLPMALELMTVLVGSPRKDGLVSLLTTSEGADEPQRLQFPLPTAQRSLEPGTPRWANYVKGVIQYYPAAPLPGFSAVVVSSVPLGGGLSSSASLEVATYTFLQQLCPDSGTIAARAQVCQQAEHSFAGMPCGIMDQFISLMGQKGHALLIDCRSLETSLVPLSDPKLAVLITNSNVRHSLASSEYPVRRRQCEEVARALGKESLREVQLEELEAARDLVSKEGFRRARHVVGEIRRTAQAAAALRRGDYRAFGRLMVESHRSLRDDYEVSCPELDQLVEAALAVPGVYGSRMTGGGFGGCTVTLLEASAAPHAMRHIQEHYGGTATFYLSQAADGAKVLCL
#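 Quantitative HTS: GALK 5 nM, ATP 35 uM, galactose 100 uM, 1 h room temperature, then luciferase-based ATP detection.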
# B2AR arrestin = qHTS assay of beta-arrestin-biased ligands of beta2-adrenergic receptor; Beta-2 adrenergic receptor (Homo sapiens), P07550; beta-arrestin recruitment to beta2AR, cell-based reporter; Potency, µM (top dose mostly 46.1 µM), for the others: top-dose activation, most hits filed as activators; actives 0.02% (n = 330,000); AID 492947, 2010;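 further: potency means the concentration at half of the fitted maximal effect; 0% = DMSO controls and full agonism = EC100 isoproterenol or metaproterenol; nearly all actives have a fitted effect of over 65% in size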
# uPA generation = qHTS for Inhibitors of Cell Surface uPA Generation. actives 0.31% (n = 330,000). Potency, µM (highest dose often 38.3 µM), for the others: at the top dose activity change, negative = inhibition, usual class: inhibitors. cell surface uPA generation assay, qHTS. AID 540303, 2011; active means well fitted inhibition curve with a large enough effect; inconclusive means small, poorly fitted or top-dose-only effect; inactive means no such curve, though single readings can be large or run the other way; tested in mouse RAW 264.7 cells; further: potency means the concentration at half of the fitted maximal effect; on the % scale 0 is the no-effect control and ±100 the full control effect; nearly all actives have a fitted effect of over 55% in size
# Giardia killer = Small Molecules that selectively kill Giardia lamblia: qHTS; Giardia lamblia trophozoite viability; activity change, % at 7.66 µM, hits read low; actives 0.15% (n = 340,000); in the data active means activity change below about -80%; inconclusive means between about -30% and that limit;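 further: parasites exposed to compound for two days anaerobically before the ATP read; on the % scale 0 is the no-effect control and ±100 the full control effect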
#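 Luminescence from cellular ATP indicates surviving trophozoites (100 cells/well) following 48 hrs anaerobic compound treatment at 37 deg C; signal develops 15-30 min at room temperature.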
# * marks the source's active call; other numbers are inactive results; ? = inconclusive; / = no result shown. This is a sample that favours compounds with a hit; in the whole collection about 0.92% have one here. Unless noted, the call rests on the fitted dose curve; in most records, active means well fitted curve in the direction sought with a large enough effect; inconclusive means small, poorly fitted or top-dose-only effect, or another doubt; inactive means no such curve, though single readings can be large; an effect the other way counts as inactive or inconclusive.
SMILES,miR-21 act,FBPA coupling cs,GALK inh,B2AR arrestin,uPA generation,Giardia killer
O=C(NCc1ccccc1)c1cc(-c2cccc(O)c2)on1,-50%,1,0%,-1%,2.8µM*,-20
O=C1OCCN1/N=C\c1ccc([N+](=O)[O-])o1,/,0,/,/,/,/
CCCCN1/C(=C/c2ccc3ccccc3[n+]2CC)Sc2ccccc21,?,7,-2%,0%,-16%,8
CC(C)CC(=O)Nc1ccc(-c2cn3ccsc3n2)cc1,-6%,-1,3%,0%,9%,14
N#Cc1c(NC(=O)c2cc3nc(-c4ccc(Br)cc4)cc(C(F)(F)F)n3n2)sc2c1CCCC2,0%,/,/,/,/,/
CCOC(=O)COc1cccc2c(=O)n(CC(=O)NCc3ccccc3)ccc12,14%,2,0%,-1%,0.2µM*,7
CC(C)(C)C(=O)Nc1ccc2c(c1)C(=O)C(=O)c1ccccc1-2,/,/,/,/,/,13
CCOc1ccc(NC(=S)Nc2cccc3cnccc23)cc1,-9%,-45*,-4%,0%,2%,-4
Cc1cnc(NC(=O)Nc2ccc(Cl)cc2)s1,-29%,-1,0%,0%,2.2µM*,2
CCOc1ccc(C2C(C(=O)Nc3ccccc3C)=C(C)Nc3nnnn32)cc1 (stereo unspecified),7%,/,/,/,/,/
CC(=O)C1=C(C)OC(N)=C(C#N)C1c1ccco1 (stereo unspecified),-3%,-16,-3%,-1%,-6%,-7
CCS(=O)(=O)c1ncc(Cl)c(C(=O)Nc2ccccc2OC)n1,-1%,-4,4%,-1%,-12%,-14
CCOc1ccccc1CNC(=O)c1cnc2sc(N3CCOCC3)nn2c1=O,-5%,/,/,/,/,/
CC(=O)c1cccc(Nc2c3c(nc4ccccc24)CCC3)c1,25%,0,/,0%,0.79µM*,26
COC(=O)C1=C(C)[C@H](O)[C@@H](C)[C@](C)(c2cc(OC)c(C)c(OC)c2COc2ccccc2)O1,/,1,/,/,/,/
O=C(O)/C=C/C(=O)c1ccc2c(c1)CCc1ccccc1-2,/,/,/,0%,5µM*,12
Fc1ccc(Nc2ncnc3onc(-c4ccc(Cl)cc4)c23)cc1Cl,-3%,/,/,/,/,/
O=C(NC1CCCC(C(F)(F)F)C1)c1ccc([N+](=O)[O-])o1 (stereo unspecified),/,/,/,0%,?,-91*
COc1ccc(NC(=S)Nc2cccc3cnccc23)cc1,-10%,-37*,6%,-1%,1%,-9
COC1=C(c2ccccc2)C(=O)c2ccccc2C1=O,-5%,-33*,/,1%,-9%,37
Cc1ccc(S(=O)(=O)Nc2ccc(O)c3ncccc23)cc1,27%,-3,-2%,0%,7.9µM*,6
Cc1ccc2c(c1)c1c3n2CCN(C(=O)C2CC2)C3CCC1 (stereo unspecified),-29%,-36*,2%,0%,-11%,-4
CN1CCc2c(n(CC(O)CNCc3ccccc3)c3ccccc23)C1=O (stereo unspecified),-9%,-24,2%,0%,-32%,-8
Cc1cccc(N2CCN(C(=O)CS(=O)(=O)Cc3nc(-c4ccccc4C)oc3C)CC2C)c1 (stereo unspecified),30%,/,/,/,/,/
O=C(COc1ccccc1[N+](=O)[O-])Nc1cccc(Cl)c1N1CCOCC1,24%,/,4%,0%,10µM*,-16
Cn1nnnc1SCCCNCc1cccc(OCc2ccc(F)cc2)c1,26%,/,/,/,/,/
COc1cc(/C=C(\C#N)C(=O)N2CCc3ccccc32)ccc1O,-2%,3,-2%,0%,0%,14
